# Reference: the supplement of paper PMC10933113
# Structures can show the parent of a compound that is named as a salt. ± gives the uncertainty stated by the source.
# Test system: THP-1
# Assay: CD54 surface expression induction over DMSO control (% over DMSO); higher = stronger dendritic cell activation
# Conditions: exposure time: 24 h
# Method: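 hCLAT-like CD54 and CD86 surface expression on THP1 cells after 24 h exposure at a single concentration (highest non-cytotoxic concentration, or 100-200 µM if not cytotoxic). Flow cytometry (iQue) was run on 5,000 live cells.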
row,Compound,CD54 surface expression induction
1,CCCCCCCCCCCCOCCO [2-(Dodecyloxy)ethanol] (200 µM),34.2 ± 20
2,c1ccc(CCNc2nc(-c3ccccc3)cs2)cc1 [Fanetizole] (200 µM),-4.51 ± 4.3
3,COC(=O)Nc1nc2cc([S+]([O-])c3ccccc3)ccc2[nH]1 (configuration not stated) [Oxfendazole] (100 µM),17.4 ± 3.6
4,CCN(CC)c1ccc(C(=O)c2ccccc2C(=O)O)c(O)c1 [2-[4-(Diethylamino)-2-hydroxybenzoyl]benzoic acid] (10 µM),-5.88 ± 5
5,CC/C=C\C/C=C\C/C=C\CCCCCCCC(=O)OCC [Ethyl linolenate] (10 µM),-3.84 ± 2.1
6,c1ccc2[nH]c(-c3cscn3)nc2c1 [Thiabendazole] (100 µM),-2.19 ± 1.1
7,COC(=O)Nc1nc2ccc(C(=O)C3CC3)cc2[nH]1 [Cyclobendazole] (100 µM),-7.19 ± 4.8
8,CC(C)(C)c1cc(O)ccc1O [tert-Butylhydroquinone] (100 µM),48.9 ± 12
9,"c1ccc(SCCSc2ccccc2)cc1 [1,2-Bis(phenylthio)ethane] (100 µM)",-6.44 ± 3
10,Nc1ncn([C@@H]2O[C@H](CO)[C@@H](O)[C@H]2O)c(=O)n1 [5-Azacytidine] (10 µM),-4.02 ± 3.5
11,COc1ccc(C(=O)c2ccc(C)cc2)c(O)c1 [Mexenone] (300 µM),-5.78 ± 3.4
12,CC(=O)Oc1ccc(C(c2ccc(OC(C)=O)cc2)c2ccccn2)cc1 [Bisacodyl] (100 µM),-7.9 ± 29
13,"Nc1ccccc1N [1,2-Phenylenediamine*] (200 µM)",161 ± 20
14,CCC1OCC(COc2ccc(Oc3ccccc3)cc2)O1 (configuration not stated) [Diofenolan] (10 µM),-6.06 ± 5.8
15,C[n+]1cc2c3c(ccc2c2ccc4cc5c(cc4c21)OCO5)OCO3 [Sanguinarine] (10 µM),36 ± 5.9
16,O=C(Nc1ccccc1)c1cc(Cl)ccc1O [5-Chlorosalicylanilide] (10 µM),-4.26 ± 3.3
17,CCCCCCCCCCCC(=O)NCCCN(C)C [N-[3-(Dimethylamino)propyl]dodecanamide] (200 µM),14.4 ± 11
18,Oc1ccc2cc(SSc3ccc4cc(O)ccc4c3)ccc2c1 [6-Hydroxy-2-naphthyl disulfide] (100 µM),71.9 ± 1.4
19,Cn1sccc1=O [2-Methyl-4-isothiazolin-3-one hydrochloride] (10 µM),-19.5 ± 27
20,Clc1ccccc1-c1nc(-c2ccncc2)no1 [Pifexole] (100 µM),-5.59 ± 1.4
21,CCCCCCCCCCCCO [1-Dodecanol] (100 µM),9.85 ± 8.8
22,CC(C)(C)c1ccc(S)cc1 [4-tert-Butylbenzenethiol] (200 µM),38.6 ± 14
